According to the supplement of paper PMC11219838:
A number with no mark means an inactive call.

What follows are compounds tested on Caenorhabditis elegans L1 (N2) (assay: survival and reproduction score of C. elegans L1 (0: 0-10 living worms, 1: 11-20, 2: 21-50, 3: >50, 4: overgrown) (score 0-4); higher = more worms, less nematicidal, active = 1 or less; extreme values may be limits of the assay). Settings: 60 µM; 6 days; temperature: 20 °C.
Procedure, shortened: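 Each 96-well well received about 20 synchronized N2 L1 worms of C. elegans, E. coli HB101 and liquid NGM, plus compound pinned to 60 µM final (0.6% v/v DMSO). Sealed plates were incubated with shaking at 200 rpm, 20 °C, for 6 days. Survival and reproduction were rated under a dissection microscope as an ordinal score of living worms per well, averaged across biological replicates. The scale spanned 0 (0–10 worms) to 4 (overgrown, starved), and there were two replicates.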

First: c1csc(-c2nnc(-c3cccs3)o2)c1
Second: Clc1ccc(CSc2nnc(-c3ccccn3)o2)cc1
The “survival and reproduction score” value of the first is lower: 2 for the first, 4 for the second.

Cc1ccccc1-c1noc(COc2ccccc2)n1 and Clc1ccc(OCc2nc(-c3ccccc3)no2)cc1 are the same in “survival and reproduction score” value: 4 for the first, 4 for the second.

c1ccc(-c2noc(COc3cccc4ccccc34)n2)nc1 and Cc1cc(OCc2nc(-c3ccccn3)no2)ccc1Cl are the same in “survival and reproduction score” value: 4 for the first, 4 for the second.

CC(Oc1ccccc1)c1nc(-c2cccnc2)no1 (stereo not drawn) and COc1cccc(-c2noc(COc3ccccc3Cl)n2)c1 are the same in “survival and reproduction score” value: 4 for the first, 4 for the second.

COc1ccccc1-c1noc(-c2ccccc2C)n1 and COc1nc(C)ccc1-c1noc(-c2ccccc2C)n1 are the same in “survival and reproduction score” value: 4 for the first, 4 for the second.

CCN(CC)C(=O)CSc1nnc(-c2ccc(Cl)cc2Cl)o1 and CCOc1ccccc1-c1nnc(SCC(=O)NC(C)CC)o1 (stereo not drawn) are the same in “survival and reproduction score” value: 4 for the first, 4 for the second.

CCOc1nc(-c2ccc(C)cc2)ccc1-c1noc(CC)n1 and CCOc1nc(-c2ccccc2)ccc1-c1noc(CC)n1 are the same in “survival and reproduction score” value: 4 for the first, 4 for the second.

COc1cccc(-c2nnc(SCc3ccccc3)o2)c1 and O=C(CSc1nnc(-c2cccc(Br)c2)o1)c1ccccc1 are the same in “survival and reproduction score” value: 4 for the first, 4 for the second.

COc1ccc(NC(=O)CSc2nnc(-c3ccccc3)o2)cc1 and O=C(CSc1nnc(-c2ccccc2)o1)Nc1cccc(Cl)c1 are the same in “survival and reproduction score” value: 4 for the first, 4 for the second.

O=C(CSc1nnc(-c2ccc(Br)cc2)o1)Nc1ccc2ccccc2c1 and CC(=O)Nc1ccc(C(=O)CSc2nnc(-c3cccc(Br)c3)o2)cc1 are the same in “survival and reproduction score” value: 4 for the first, 4 for the second.

CCCCC(=O)Nc1ccccc1-c1nc(-c2ccccn2)no1 and Cc1ccc(OCc2nc(-c3ccccn3)no2)cc1C are the same in “survival and reproduction score” value: 4 for the first, 4 for the second.

Cc1ccc(C(=O)CSc2nnc(-c3ccccc3)o2)cc1 and Cc1ccc(-c2nnc(SCc3ccccc3Cl)o2)cc1 are the same in “survival and reproduction score” value: 4 for the first, 4 for the second.

O=C(CSc1nnc(-c2ccccc2Cl)o1)Nc1ccc(Br)cn1 and Cc1cc(C)c(CSc2nnc(-c3ccccc3)o2)c(C)c1 are the same in “survival and reproduction score” value: 4 for the first, 4 for the second.

First: Clc1cccc(OCc2nc(-c3ccncc3)no2)c1
Second: Cc1ccc(OCc2nc(-c3ccncc3)no2)cc1C
The “survival and reproduction score” value of the first is lower: 3.5 for the first, 4 for the second.

Cc1cc(C)cc(-c2nc(-c3ccc(Cl)cc3)no2)c1 and COc1cccc(-c2nc(-c3ccc(Cl)cc3)no2)c1 are the same in “survival and reproduction score” value: 4 for the first, 4 for the second.

Cc1ccc(-c2noc(CSc3nc(C)cc(C)n3)n2)cc1 and Cc1ccc(-c2noc(COc3ccc(Br)cc3)n2)cc1 are the same in “survival and reproduction score” value: 4 for the first, 4 for the second.

Going from COc1ccc(-c2noc(COc3ccc(Br)cc3)n2)cc1 to Clc1cc(Br)ccc1OCc1nc(-c2ccccc2)no1, the “survival and reproduction score” value rises from 2 to 4.

COc1ccc(-c2nnc(SCc3csc(N)n3)o2)cc1 and Cc1ccc(CSc2nnc(-c3ccncc3)o2)cc1 are the same in “survival and reproduction score” value: 4 for the first, 4 for the second.

For CC(=O)c1c(C)cc(C)c(CSc2nnc(-c3ccco3)o2)c1C, the “survival and reproduction score” value was 4.

For Brc1ccc(-c2nnc(-c3cccs3)o2)o1, the “survival and reproduction score” value was 0 (active).
